Dicer processing – inhibitors of Dicer pre-microRNA processing, primary screen, biochemical, cat-ELCCA, chemiluminescence; 6% of 47,000 active; Endoribonuclease Dicer (Homo sapiens), Q9UPY3; cat-ELCCA pre-miR-21 Dicer processing; active compounds read high; z-score at 25 µM; in the data active means z-score above about 3, passing the limit was not always enough;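 further: plate controls were vehicle for no effect and no enzyme for full effect; higher signal means more uncleaved substrate so more Dicer inhibition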
Target sequence (Q9UPY3 whole entry, looked up): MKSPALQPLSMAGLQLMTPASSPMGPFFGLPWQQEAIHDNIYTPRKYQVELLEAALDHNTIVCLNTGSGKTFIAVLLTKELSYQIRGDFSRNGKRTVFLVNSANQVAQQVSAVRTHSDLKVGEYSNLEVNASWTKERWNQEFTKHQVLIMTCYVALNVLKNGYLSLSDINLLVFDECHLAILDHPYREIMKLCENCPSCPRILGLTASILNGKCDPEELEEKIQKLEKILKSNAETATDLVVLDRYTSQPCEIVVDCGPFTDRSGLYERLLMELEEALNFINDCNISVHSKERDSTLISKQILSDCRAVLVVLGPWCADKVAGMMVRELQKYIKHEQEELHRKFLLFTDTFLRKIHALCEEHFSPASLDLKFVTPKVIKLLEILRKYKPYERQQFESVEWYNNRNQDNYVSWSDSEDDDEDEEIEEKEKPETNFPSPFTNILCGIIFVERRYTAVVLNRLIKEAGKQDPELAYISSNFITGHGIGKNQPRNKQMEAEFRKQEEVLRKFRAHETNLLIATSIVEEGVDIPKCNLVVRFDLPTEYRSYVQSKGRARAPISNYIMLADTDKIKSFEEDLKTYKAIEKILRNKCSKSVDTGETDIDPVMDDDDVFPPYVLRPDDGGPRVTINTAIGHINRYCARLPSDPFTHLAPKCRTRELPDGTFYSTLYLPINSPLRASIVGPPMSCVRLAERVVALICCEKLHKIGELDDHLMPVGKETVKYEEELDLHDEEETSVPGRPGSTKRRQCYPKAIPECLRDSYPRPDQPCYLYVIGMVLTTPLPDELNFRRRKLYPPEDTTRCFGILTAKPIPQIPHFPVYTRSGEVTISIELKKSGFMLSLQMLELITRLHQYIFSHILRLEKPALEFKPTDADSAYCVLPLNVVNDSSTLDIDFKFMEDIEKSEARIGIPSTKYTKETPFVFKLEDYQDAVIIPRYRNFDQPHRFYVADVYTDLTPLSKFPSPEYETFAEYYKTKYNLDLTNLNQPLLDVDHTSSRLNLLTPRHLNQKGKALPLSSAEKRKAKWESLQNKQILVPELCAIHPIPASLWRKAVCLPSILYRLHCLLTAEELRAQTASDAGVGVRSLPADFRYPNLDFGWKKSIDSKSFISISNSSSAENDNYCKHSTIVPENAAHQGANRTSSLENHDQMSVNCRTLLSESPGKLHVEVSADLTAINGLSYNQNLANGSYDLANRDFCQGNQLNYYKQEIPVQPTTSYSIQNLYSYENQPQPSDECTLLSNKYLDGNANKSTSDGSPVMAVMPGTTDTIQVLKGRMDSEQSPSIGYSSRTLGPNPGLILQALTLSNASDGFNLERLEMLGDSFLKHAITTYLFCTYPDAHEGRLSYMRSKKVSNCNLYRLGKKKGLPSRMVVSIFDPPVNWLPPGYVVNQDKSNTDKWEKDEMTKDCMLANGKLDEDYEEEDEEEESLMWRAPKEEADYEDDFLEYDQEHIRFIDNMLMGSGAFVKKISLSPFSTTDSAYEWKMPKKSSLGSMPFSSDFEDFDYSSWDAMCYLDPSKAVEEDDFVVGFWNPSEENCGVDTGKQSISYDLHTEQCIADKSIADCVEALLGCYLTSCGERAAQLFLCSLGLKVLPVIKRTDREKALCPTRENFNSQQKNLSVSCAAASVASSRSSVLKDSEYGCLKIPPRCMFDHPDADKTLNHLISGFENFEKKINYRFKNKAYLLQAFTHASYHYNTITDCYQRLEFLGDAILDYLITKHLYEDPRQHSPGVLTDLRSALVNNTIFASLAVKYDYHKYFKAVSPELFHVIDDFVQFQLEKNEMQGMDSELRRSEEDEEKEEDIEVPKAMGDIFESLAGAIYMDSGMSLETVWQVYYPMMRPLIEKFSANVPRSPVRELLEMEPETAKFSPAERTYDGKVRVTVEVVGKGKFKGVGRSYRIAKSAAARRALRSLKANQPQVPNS
An asterisk follows results filed as active. This is one part of a sample in which hits are shown more often than they occur.

For CCSc1nc2c(c(=O)[nH]1)C1(CCCC1)Cc1ccccc1-2 the results were Dicer processing 0.22.
`Cc1c(Cl)cccc1-n1ncnc1-c1ccc2c(c1)OCO2` gave Dicer processing 1.2.
For O=C(Cn1cc(C(F)(F)F)ccc1=O)c1ccc(Cl)cc1Cl the results were Dicer processing 0.67.
For Cc1onc(-c2c(Cl)cccc2Cl)c1NC(=O)N(C)/N=C/c1c(Cl)cccc1Cl the results were Dicer processing -0.96.
Screening Cc1cc(S(=O)(=O)Nc2ccc3c(c2)OCC2CCCN32)c(C)s1 (stereo unspecified) returned Dicer processing 6.7.
CSc1nnc(SCc2csc(-c3ccc(C(F)(F)F)cc3)n2)s1 was read as Dicer processing 0.
COC(=O)c1cc(NS(=O)(=O)c2ccc(F)cc2)cc(C(=O)OC)c1 was read as Dicer processing -0.05.
Screening O=C(NC1CCCC1)NS(=O)(=O)c1ccccc1Cl returned Dicer processing 3.2*.
For Clc1ccc(-c2nc3cc(NCc4cccs4)ccc3o2)cc1 the results were Dicer processing -0.22.
CCCN1C(=O)C(O)(CC(=O)c2cc(OC)ccc2OC)c2cc(Br)ccc21 (stereo unspecified) was read as Dicer processing -0.9.
Screening CN(C)CCCN(Cc1ccc2c(c1)OCO2)C(=O)NC1CCCCC1 returned Dicer processing 4.7*.
Screening Cc1cc(Br)ccc1NC(=O)C1Sc2nnc(C)n2NC1c1ccc(F)cc1 (stereo unspecified) returned Dicer processing 0.43.
For CC1=CC(C)C2COC(c3ccc4c(c3)OCO4)C1C2C (stereo unspecified) the results were Dicer processing 4*.
For CC1(C)CC(=O)C(C(C2=C(O)CC(C)(C)CC2=O)c2cccc(O)c2O)C(=O)C1 (stereo unspecified) the results were Dicer processing 4.3*.
For O=C1NC(=S)S/C1=C/c1ccc(Sc2ccc(C(F)(F)F)cn2)c([N+](=O)[O-])c1 the results were Dicer processing 3.4*.
For O=c1nc(-c2ccccc2)c2ccccc2[nH]1 the results were Dicer processing 6.6.
For CSc1nc(C)nc(N/C=C(\C#N)S(=O)(=O)c2ccc(C)cc2)n1 the results were Dicer processing -2.2.
For CCOC(=O)c1sc(=S)n(-c2ccc(OC)cc2)c1C the results were Dicer processing 4.2*.
For CCOC(=O)c1c(C)oc2ccc(OCc3ccc(F)cc3)cc12 the results were Dicer processing 0.96.
`S=c1[nH]nc(Nc2cccc(Cl)c2Cl)s1` gave Dicer processing 0.97.
For CCOC(=O)C1CCN(C(=S)NC2CC3C=CC2C3)CC1 (stereo unspecified) the results were Dicer processing 0.1.
CC(=O)n1sc2nc(C)cc(C)c2c1=O was read as Dicer processing 0.02.
Screening Clc1ccc(C2=NN3C(C2)c2ccccc2OC3c2cccnc2)cc1 (stereo unspecified) returned Dicer processing 6*.
O=C(CSc1nnc2scc(-c3ccccc3)n12)c1ccc(Cl)cc1 was read as Dicer processing 0.3.
`CCC/S(=N\S(=O)(=O)c1ccc(C)cc1)c1ccccc1` (stereo unspecified) gave Dicer processing -1.
`CC(=O)CSc1nnc(-c2sc3nc(C)cc(C)c3c2N)n1Cc1ccccc1` gave Dicer processing -0.17.
Screening CCO/C=C1\C(=O)N(c2ccc(C)cc2)C(=O)c2cc(OC)ccc21 returned Dicer processing 0.4.
`CNS(=O)(=O)c1cc(-c2nnc(OC)c3ccccc23)ccc1C` gave Dicer processing -1.3.
`COc1ccc(-c2nnc3n2-c2ccccc2OC3)cc1` gave Dicer processing -2.1.
Cc1ccc(C2CC(=O)c3cnc(Nc4ccc(C)cc4C)nc3C2)cc1 (stereo unspecified) was read as Dicer processing 4.2.
Screening C=CCNC(=O)c1ccc(C(F)(F)F)nc1C returned Dicer processing -0.36.
For Cc1ccc(C(=O)CC2(O)C(=O)Nc3ccc(Br)cc32)s1 (stereo unspecified) the results were Dicer processing -0.26.
Screening CSc1nc(C=Nc2ccccc2)c(O)n1Cc1ccccc1Cl returned Dicer processing 5.1*.
c1ccc(NCc2ccc3c(c2)OCO3)cc1 was read as Dicer processing 1.4.
`COc1ccc2[nH]cc(CCNC3CC(=O)N(c4ccc(Br)cc4)C3=O)c2c1` (stereo unspecified) gave Dicer processing 3.5*.
Screening O=S(=O)(Nc1ncccn1)c1ccc(F)cc1 returned Dicer processing -1.4.
For COc1cc(C2CC(=O)Nc3nc(N)[nH]c(=O)c32)ccc1OCc1ccc(F)cc1 (stereo unspecified) the results were Dicer processing -1.1.
`CCOC(=O)/C(C)=N/Nc1ccc(C(F)(F)F)cc1` gave Dicer processing -0.85.
OCCSc1nnnn1-c1ccccc1 was read as Dicer processing -1.3.
For Cc1nn(-c2ccc(Cl)cc2)c2nc(-c3ccco3)cc(C(F)(F)F)c12 the results were Dicer processing 4.7*.
Screening CC(=NCCc1ccc(Cl)cc1)c1ccccc1O returned Dicer processing 5.2*.
Screening O=C(CSc1nc2sc3c(c2c(=O)[nH]1)CCCC3)N1CCCCC1 returned Dicer processing -0.27.
`OCCN1CCN(CCCN2c3ccccc3Sc3ccc(Cl)cc32)CC1` gave Dicer processing 32.
O=S(=O)(CS(=O)(=O)NCCc1ccc(Cl)cc1)NCCc1ccc(Cl)cc1 was read as Dicer processing 0.29.
For COc1ccccc1C1Nc2c(C)cc(C)cc2-c2cc(C)nn21 (stereo unspecified) the results were Dicer processing 2.9.
Screening CC(=O)N1CCSC1C(=O)NN(C(=O)c1cc2ccccc2s1)C(=O)c1cc2ccccc2s1 (stereo unspecified) returned Dicer processing 0.2.
Screening Nc1nonc1-c1nc2ccccc2n1Cc1ccccc1Cl returned Dicer processing 0.88.
Screening O=C1N/C(=N/N=C\c2[nH]ncc2Br)SC1c1ccccc1 (stereo unspecified) returned Dicer processing 3.4*.
`Clc1ccccc1CN1CCN(Cc2c[nH]c3ccccc23)CC1` gave Dicer processing 4.5*.
S=c1nc2sc3c(c2c(Nc2ccccc2)[nH]1)CCCC3 was read as Dicer processing -0.93.
CC(C)c1nc2c(c3c1[nH]c1ccccc13)C(=O)CC(C)(C)C2 was read as Dicer processing -0.28.
Cc1ccc(CSc2ssc(=S)c2-c2ccccc2)cc1 was read as Dicer processing -0.46.
CN(C)c1ccc(NC2CC(=O)N(c3ccc(F)cc3)C2=O)cc1 (stereo unspecified) was read as Dicer processing -1.6.
For COC(=O)c1scc2c(SCc3ccccc3)cc(C(F)(F)F)nc12 the results were Dicer processing 5*.
Screening O=C1CSC(c2ccc(C(F)(F)F)cc2)N1c1ccc(C(F)(F)F)cc1 (stereo unspecified) returned Dicer processing 0.35.
Screening Nc1nc(-c2cccnc2)nn1C(=O)c1ccc(Cl)cc1 returned Dicer processing -0.49.
Screening CCC(=O)Nc1nonc1-c1nc2ccccc2[nH]1 returned Dicer processing -7.2.
`CCOC(=O)C1=C(C)NC2=C(C(=O)CC(c3cccs3)C2)C1c1ccsc1` (stereo unspecified) gave Dicer processing 1.1.
Screening CC(=O)/C(=C\N=S(C)(=O)c1ccc(Cl)cc1)S(=O)(=O)c1ccc(Cl)cc1 (stereo unspecified) returned Dicer processing -1.4.
For CCN(CC(O)Cn1c2ccccc2c2ccccc21)S(=O)(=O)c1ccc(C)cc1 (stereo unspecified) the results were Dicer processing 0.77.

High-throughput results: PubChem, Center for Chemical Genomics, University of Michigan
